The campaign covered roughly 320,000 compounds. About 2,100 (0.66%) were called active. Not shown: some 53% with an inconclusive outcome. Calls come from the whole dose curve; as a rule, active = well fitted inhibition curve with a large enough effect in the signal ratio, with a control signal flat (not every such curve was filed as active); inconclusive = small, poorly fitted or top-dose-only effect, or effect the other way, or a change in a side signal; inactive = flat fitted curve, though single readings scatter; the % refers to the signal ratio. Many of the other results were omitted from the sample, so actives are more common in it than they were.
Assay: qHTS Assay for Lipid Storage Modulators in Drosophila S3 Cells;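 for cell number change: cells counted by Cell Tracker Red CMTPX staining in the red channel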
Details: BODIPY lipid droplet fluorescence, 18-24 h, cells fed with added oleic acid; cell number change: measured here: cell count max response; series mostly up to 46.1 µM
Outline: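 Laser-scanning cytometry quantifies lipid droplet accumulation (500–530 nm total intensity; droplet/cell object ratio) in oleic acid-fed (400 uM added) Drosophila S3 cells treated with a concentration series. 20 uM Triacsin C defined 100% inhibition.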
Potency is the fitted concentration of half-maximal effect.

Compound	Potency	cell number change
CCOc1ccc(NC(=O)c2cc(S(=O)(=O)N3CCOCC3)cs2)cc1	inactive	-10.9%
CCOC(=O)C1=C(COC(=O)/C=C/c2cccc(OC)c2OC)NC(=O)NC1C (centres undefined)	inactive	–
Cn1cc(S(=O)(=O)N2CCOCC2)cc1C(=O)Nc1ccc(Cl)cc1	inactive	5.48%
COc1ccc(-c2nc(SC(C)C(=O)Nc3ccc(NC(C)=O)cc3)n[nH]2)cc1 (centres undefined)	inactive	32.4%
COc1ccc(C2(C(=O)NCc3ccccc3Cl)CCOCC2)cc1OC	inactive	-6.59%
CC(NC(=O)NC(N)=O)(C(F)(F)F)C(F)(F)F	inactive	2.2%
COC(=O)c1[nH]c2ccc(Cl)cc2c1NC(=O)C1CC1	inactive	1.77%
CSCCNC(=O)Nc1c(-c2c(Cl)cccc2Cl)noc1C	inactive	–
COc1ccc(OCC(=O)Nc2ccc(NC(=O)c3cccs3)c(OC)c2)cc1	inactive	10.8%
Cc1ccc(C)c(OCCOCCN2CCOCC2)c1	7.31 µM (active)	3.66%
CCOC(=O)c1c(C)[nH]c(NC(=O)Nc2ccc(NC(C)=O)cc2)c1C	inactive	22.7%
CCC(=O)Nc1ccc(S(=O)(=O)Nc2c(NC)c3ccccc3oc2=O)cc1	18.4 µM (active)	8.07%
CC(C)(C)CC(=O)Nc1nnc(C(F)(F)F)s1	inactive	0.161%
COCCN1C(=O)N[C@H](c2cccc(C(F)(F)F)c2)C(C(=O)OC)=C1C	inactive	3.4%
CCOc1ccc(N2C(=O)C3ON(c4ccccc4)C(c4ccco4)C3C2=O)cc1 (centres undefined)	inactive	-16.3%
Cc1cc(C)c2c(N)c(C(=O)c3ccc(Br)cc3)oc2n1	inactive	-13.1%
Cc1cccc(CS(=O)(=O)c2ncc(Cl)c(C(=O)Nc3c(C)cccc3C)n2)c1	inactive	14.9%
CCOc1ccc(CCNC(=O)c2cc(C)on2)cc1OCC	inactive	4.47%
CSCCC(NC(=O)c1ccco1)C(=O)N(C)CC(=O)Nc1c(Cl)cccc1Cl (centres undefined)	inactive	–
COc1ccc(OC)c(CN2CCN(C(=O)c3ccc(S(=O)(=O)Nc4ccccc4F)cc3)CC2)c1	13 µM (active)	-20.6%

Compound	Potency	cell number change
CC(C)(CO)NC12CC3CC(CC(C3)C1)C2	0.058 µM (active)	-20.6%
Cc1ccc(NC(=O)c2cn(CCC#N)nc2-c2cccs2)c([N+](=O)[O-])c1	inactive	-4.62%
O=C(NCCN1CCOCC1)c1ccncc1	inactive	-7.07%
CCCCSc1nc(O)c(C2OC(=O)c3c2ccc(OC)c3OC)c(=O)n1-c1ccccc1 (centres undefined)	inactive	0.549%
CC(=O)NC(Cc1ccccc1F)C(=O)NC1CCN(C(=O)NCc2ccccc2)CC1 (centres undefined)	6.51 µM (active)	-14.1%
O=C(Nc1cccc(F)c1)c1cccc(S(=O)(=O)N2CCOCC2)c1	inactive	-12.5%
CCN1CCN(c2ccc([N+](=O)[O-])c(Sc3nc4ccccc4[nH]3)c2)CC1	inactive	-7.24%
O=C(NCCN1C(=O)S/C(=C/c2cccnc2)C1=O)c1cccs1	2.31 µM (active)	-5.78%
COc1cccc(-c2nn(-c3ccc(C)cc3)cc2C(=O)N(C)CC(=O)Nc2cccc(F)c2)c1	6.51 µM (active)	-27.2%
CCOc1cc(CNCCCN2CCOCC2)ccc1OCC(=O)Nc1cccc2ccccc12	inactive	9%
CCOc1ccc(-n2cnnn2)cc1S(=O)(=O)NCCc1ccc(OC)c(OC)c1	inactive	–
Cc1cc(C)c(C#N)c(OCC(=O)Nc2ccccc2)n1	inactive	11.6%
O=C(Nc1cccc(Cl)c1)Nc1ccon1	inactive	-26.2%
O=C(c1ccccc1C(=O)N1CCN(c2ccc(F)cc2)CC1)N1CCN(c2ccc(F)cc2)CC1	2.59 µM (active)	-27%
Cc1cc(C)cc(C(=O)Nc2ccc(NC(=O)c3cccs3)cc2)c1	inactive	17.7%
CCOC(=O)CN1NC2(CCCCCCC2)NC1=S	inactive	26.5%
CCc1cc2c(-c3ccccc3)cc(=O)oc2cc1OC(C)C(=O)NCC1CCC(C(=O)O)CC1 (centres undefined)	inactive	17.8%
O=C(Nc1ccc(N2CCOCC2)cc1)c1ccc([N+](=O)[O-])o1	inactive	-16.7%
Cn1c(CC(=O)NCCO)c(Sc2ccccc2)c2ccccc21	inactive	-10.3%
O=C(O)C1CCN(C(=O)c2ccccc2Cl)CC1	18.4 µM (active)	6.2%

Compound	Potency	cell number change
OC(CN1CCN(Cc2ccccc2)CC1)c1ccc(F)cc1 (centres undefined)	inactive	22.1%
Cc1nc([N+](=O)[O-])cn1-c1ccc(N)cc1	inactive	-2.93%
CC(NC(=O)c1ccccc1NC(=O)CN1CCN(c2ccccc2O)CC1)c1ccccc1 (centres undefined)	8.2 µM (active)	14.4%
Cc1ncc(CO)c(/C=N/NC(=O)c2ccccc2Br)c1O	inactive	0.48%
Cc1ccc(S(=O)(=O)N2CCN(C(=O)c3nn(C(C)C)c(=O)c4ccccc34)CC2)cc1C	inactive	–
O=C(NC(Cc1ccccc1)C(=O)O)/C(=C/c1ccco1)NC(=O)c1cccc([N+](=O)[O-])c1 (centres undefined)	inactive	-0.0963%
O=C(COc1ccc(Cl)cc1Cl)N/N=C/c1ccc(OC2OC(CO)C(O)C(O)C2O)cc1 (centres undefined)	inactive	14.9%
CC(=O)Nc1cccc(NC(=O)c2cccc(OCc3ccccc3)c2)c1	inactive	-0.179%
O=C(N/N=C\c1cn(-c2ccccc2)nc1-c1ccccc1)c1ccc(Br)o1	23.1 µM (active)	6.81%
O=C(NCCS(=O)(=O)N1CCN(c2ccccc2)CC1)C1CC(=O)N(c2ccc(F)cc2)C1 (centres undefined)	inactive	-3.13%
CCc1cc(Br)ccc1NC(=S)NCCc1ccccc1	inactive	-12.4%
O=C(CSC1=NS(=O)(=O)c2cc(Cl)ccc2N1)Nc1ccccc1F	inactive	0.0379%
CC1CCCC(C)N1C(=O)Cn1cc(/C=C2/C(=O)Nc3ccccc32)c2ccccc21 (centres undefined)	23.1 µM (active)	-83.5%
COc1ccc(CC(=O)Nc2ccccc2C(=O)NCCc2ccccc2)cc1	inactive	7.51%
O=C1NC2(CCSC2)C(=O)N1CC(=O)N(Cc1ccccc1)C1CCS(=O)(=O)C1 (centres undefined)	inactive	1.14%
CC(C)(C)c1ccc(/C=C/C(=O)O)s1	inactive	0.873%
O=C(CSc1ncnc2nc[nH]c12)c1ccc(Cl)cc1	inactive	-11.7%
CCCCc1ccc(NC(=S)NCCO)cc1	inactive	–
O=C(Nc1ccncc1)c1sc2ccccc2c1Cl	inactive	17.8%
CN1CCN(NC(=S)Nc2ccccc2)CC1	inactive	5.3%

From PubChem BioAssay AID2685 (National Center for Advancing Translational Sciences (NCATS), 2010)
